This is a sample that favours compounds with a hit; in the whole collection about 9.3% have one here.
SMN2 splice enh = qHTS Assay for Enhancers of SMN2 Splice Variant Expression | HEK293 SMN2-luciferase splicing reporter, luminescence, 30-36 h | Potency, µM (series often up to 46.1 µM), inactives show top-dose activity change, positive = activation, actives largely listed as activators | 2.8% of 210,000 active | AID 1458, 2008; also: % of control where 0% means no effect; nearly all actives have a fitted effect of over 55% in size
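qHTS luciferase splicing reporter: luminescence rises when SMN2 exon 7 is included in transfected HEK293 cells. Compound exposure lasted 30-36 h at 37C, with 4.5 mM final sodium butyrate as control, followed by a ONE-Glo read.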
ELG1 repair inh = qHTS screen for small molecules that inhibit ELG1-dependent DNA repair in human embryonic kidney (HEK293T) cells expressing luciferase-tagged ELG1; HEK293T ELG1-luciferase reporter, luminescence, 16 h; DNA damage induced by 5-fluorouridine; Potency, µM (series often up to 46.1 µM), inactives show top-dose activity change, negative = inhibition, usual class: inhibitors; 2.3% of 330,000 active; also: % is scaled to controls: 0 for no effect and ±100 for the full control effect; nearly all actives have a fitted effect of over 55% in size
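Overnight (16 hr) co-exposure of 2,000 cells/well to 5-fluorouridine and compound at 37 °C preceded detection. Luciferase was quantified via ONE-Glo luminescence; loss of signal denotes inhibition.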
Rab9 promoter act = qHTS Assay for Rab9 Promoter Activators; Huh7 Rab9 promoter-luciferase reporter, luminescence, 24 h; Potency, µM (doses to about 9.22 µM), for inactives: at the highest dose activation, negative = inhibition, usual class: activators; 2.8% of 320,000 active; also: % of control where 0% means no effect; nearly all actives have a fitted effect of over 60% in size
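Promoter activation is measured as luciferase luminescence in Huh7 cells stably transfected with a Rab9 promoter–luciferase construct, following 24 h compound exposure at 37 °C and 10 min reagent incubation at ambient temperature.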
FLuc counter = qHTS profiling assay for firefly luciferase inhibitor/activator using purifed enzyme and Km concentrations of substrates (counterscreen for miR-21 project); purified FLuc, Km substrates, luminescence inhibition; Luciferin 4-monooxygenase (Photinus pyralis), P08659; 6.9% of 360,000 active; Potency, µM (series often up to 57.5 µM), without a hit: at the top dose activity change, negative = inhibition, most hits filed as inhibitors; AID 588342, 2011;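 also: plate controls were vehicle for no effect and reference inhibitor for full effect; nearly all actives have a fitted effect of over 55% in size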
Target sequence (P08659 whole entry, looked up): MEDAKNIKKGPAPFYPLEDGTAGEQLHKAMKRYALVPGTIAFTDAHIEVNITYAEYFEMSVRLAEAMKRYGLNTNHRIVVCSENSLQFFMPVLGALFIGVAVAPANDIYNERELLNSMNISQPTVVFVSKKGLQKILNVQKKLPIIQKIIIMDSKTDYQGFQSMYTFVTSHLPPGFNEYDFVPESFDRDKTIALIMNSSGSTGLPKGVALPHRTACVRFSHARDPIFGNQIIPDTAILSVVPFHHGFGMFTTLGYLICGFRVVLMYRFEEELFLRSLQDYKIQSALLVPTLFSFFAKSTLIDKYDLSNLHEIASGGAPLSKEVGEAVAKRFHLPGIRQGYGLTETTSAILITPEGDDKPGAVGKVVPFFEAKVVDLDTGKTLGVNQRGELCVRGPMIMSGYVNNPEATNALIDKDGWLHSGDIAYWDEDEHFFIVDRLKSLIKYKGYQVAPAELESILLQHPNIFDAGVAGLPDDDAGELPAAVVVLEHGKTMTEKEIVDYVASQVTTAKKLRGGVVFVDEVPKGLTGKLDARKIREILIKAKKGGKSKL
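Purified P. pyralis luciferase (10nM final) with 10uM D-luciferin and 10uM ATP (Km levels) in 50mM Tris acetate pH 7.5, 10mM Mg acetate, 0.01% Tween-20, 0.05% BSA; qHTS 6-point titration, ~60 µM downward; luminescence read.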
NPC1 prom act = qHTS Assay for NPC1 Promoter Activators; Potency, µM (top dose mostly 9.22 µM), inactives show top-dose activation, most hits filed as activators; Huh7 NPC1 promoter luciferase reporter, 24 h; 2.4% of 320,000 active; also: % of control where 0% means no effect; nearly all actives have a fitted effect of over 60% in size
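Huh7 cells stably carrying NPC1 promoter–luciferase, plated in Opti-MEM with 10% FBS for 2 h, were exposed to compound in DMSO for 24 h at 37 °C; luciferase reagent was added for 10 min and luminescence read.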
ELG1 genotox = qHTS screen for small molecules that induce genotoxicity in human embryonic kidney (HEK293T) cells expressing luciferase-tagged ELG1; HEK293T ELG1-luciferase reporter, luminescence, 16 h; Potency, µM (doses to about 46 µM), for the others: top-dose activity change, positive = activation, usual class: activators; 1.3% of 330,000 active; AID 504466, 2011; also: % of control where 0% means no effect; nearly all actives have a fitted effect of over 60% in size
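Cells (2,000/well) expressing the ELG1-luciferase fusion are dosed by pin tool and kept 16 hr at 37 °C, 5% CO2. Signal comes from ONE-Glo luciferase reagent after 30 min at room temperature.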
Active calls of the source: *; ? = inconclusive; . = not tested or not shown; [ ] = another dose, or the depositor's remark. Calls follow the shape of the dose curve; as a rule, active = well fitted curve in the direction sought with a large enough effect; inconclusive = small, poorly fitted or top-dose-only effect, or another doubt; inactive = no such curve, though single readings can be large; an effect the other way counts as inactive or inconclusive. Potency is read from the fitted curve at half-maximal effect.

SMILES | SMN2 splice enh | ELG1 repair inh | Rab9 promoter act | FLuc counter | NPC1 prom act | ELG1 genotox
Cn1c(C(=O)N2CCC(C(N)=O)CC2)cc2cc(Cl)ccc21 | . | -9% | 16% | 2% | -2% | 0%
O=C(OCC(=O)N1CCN(c2ccccc2)CC1)c1ccccc1[N+](=O)[O-] | . | ? | 3.2µM* | 6.7µM* | 3.5µM* | 5.2µM*
Cc1ccc(-n2c(SCc3nc(-c4ccc(Cl)cc4)no3)nnc2-c2ccncc2)cc1 | -3% | . | . | -18% | . | .
COCC(C)NC(=O)CSc1ncnc2sc(-c3ccccc3)cc12 (stereo not given) | . | 1% | -3% | ? | -3% | -7%
CC(C)OCCCNC(=O)c1ccc(CSc2nc3cccnc3n2Cc2ccccc2)cc1 | . | . | . | -13% | . | .
CC12CN3CC(=O)N4CC5(C)CN(CC(C)(C4)C5=O)C(=O)CN(C1)CC(C)(C3)C2=O | . | 1% | 2% | 1% | -2% | 1%
Cc1cc(NCCN2CCOCC2)n2ncc(-c3ccccc3)c2n1 | 14µM* | ? | 1.6µM* | 7.6µM* | 0.71µM* | 8.2µM*
Cn1cc(/C=C/C(=O)N2CCCC(C(=O)c3ccc(C(C)(C)C)cc3)C2)cn1 (stereo not given) | . | 10% | -1% | 17µM* | 0% | -4%
Cc1cccc(NC(=O)C2(C)Cc3ccccc3C(=O)O2)c1 (stereo not given) | 0% | . | . | -13% | . | .
O=C(COC(=O)c1ccc(Cl)cc1)NC1CCCCCC1 | . | 2% | -4% | -1% | -2% | 1%
Cc1c(C(=O)Nc2ccncc2)sc2nc(-c3ccccc3)cn12 | -75% | 13µM* | -7% | -8% | 0% | 0%
CC(C)N(C(=O)COC(=O)c1cccc(S(=O)(=O)N2CC3(C)CC2CC(C)(C)C3)c1)C(C)C (stereo not given) | . | -1% | 3% | 5% | 0% | -1%
CCC(=O)NCc1csc(-c2cccs2)n1 | . | ? | ? | -8% | 20% | 10%
COc1ccc(CCNC(=O)c2cc(S(=O)(=O)N3CCCC3)cn2C)cc1OC | . | 2% | 11% | 1% | -5% | -4%
Cc1ccc(NC(=O)c2cc(-c3cccs3)on2)cc1 | 27% | ? | -1% | 2.4µM* | -2% | 11µM*
COc1ccc(C(=O)N/N=c2\oc3ccccc3cc2C(=O)NCc2ccccc2)cc1 | -7% | 10µM* | 0% | 0% | 0% | 4%
Cc1cc(C(=O)Cn2nnc3ccccc3c2=O)c(C)n1-c1ccccc1F | 11µM* | ? | 0.4µM* | 0.34µM* | 0.45µM* | ?
CCN(CC)C(=O)CN(c1ccc(Cl)cc1)S(=O)(=O)c1ccccc1 | 9% | 10% | -10% | 1% | -2% | -1%
O=C(CCC1CCCC1)Nc1ccc(C(=O)NCc2cccnc2)cc1 | . | 16µM* | 1% | -7% | -2% | 2%
CC(C)(C)c1ccc(-c2nc3cc(N)ccc3o2)cc1 | . | ? | 0.63µM* | 0.43µM* | 0.32µM* | 1.3µM*
COc1cc(OC)c(OC)cc1/C=C/c1cc(C(=O)O)c2ccccc2n1 | -8% | 16% | -8% | 11µM* | -1% | 3%
CCNC(=O)COC(=O)C1C(C(=O)OCC)=C(C)NC(C)=C1C(=O)OCC | 19% | -7% | -3% | 0% | -3% | -1%
NC(N)=N/N=C/c1ccccc1OC(F)F | -8% | 0% | 2% | 1% | 0% | -2%
CC(C)CC(=O)Nc1c(C(=O)N2CCN(c3ccccc3)CC2)oc2ccccc12 | . | . | . | 3% | . | .
Cn1ncc2cc(NC(=S)NC(=O)c3ccccc3)ccc21 | 20% | ? | 2µM* | 12µM* | 2µM* | 9%
SMILES | SMN2 splice enh | ELG1 repair inh | Rab9 promoter act | FLuc counter | NPC1 prom act | ELG1 genotox
CS(=O)(=O)N(CC(=O)N1CCN(Cc2ccc3c(c2)OCO3)CC1)Cc1ccc(Cl)cc1 | -48% | 12µM* | 0%[1.84 µM] | 7% | -2% | -15%
CCOc1ccc(CCNC(=O)c2ccc(Cl)c(S(=O)(=O)N3CCOCC3)c2)cc1OCC | . | 16µM* | -13% | -1% | -3% | -8%
Cc1cccc(-c2ocnc2C(=O)Nc2ccccc2C(=O)N2CCCC2)c1 | . | ? | 0% | ? | -1% | -29%
Cc1ccc(-n2nnc(-c3nccs3)n2)cc1 | . | ? | ? | 0.12µM* | ? | 0.23µM*
C#CCn1c(S(=O)(=O)Cc2ccc(F)cc2)nc(-c2ccccc2)c1-c1ccccc1 | -19% | -2% | 3% | 1% | -3% | -27%
Cc1cc(C(=O)Cn2nc(C(=O)O)c3ccccc3c2=O)c(C)n1CCc1ccc(F)cc1 | . | ? | 5% | ? | 3% | -8%
COc1ccccc1NC1=C(C)C(=O)CC1 | 18µM* | ? | -5% | -2% | -4% | 21µM*
Cc1c(C(=O)NCc2ccc(F)cc2)sc2nc(-c3ccccc3)cn12 | . | . | . | -10% | . | .
CCc1ccc(NC(=O)c2ccc3c(O)c(S(=O)(=O)c4ccccc4)c(=O)[nH]c3c2)cc1 | . | . | . | 4.3µM* | . | .
COc1ccc(-c2cn3c(C)c(C(=O)N4CCc5ccccc5C4)sc3n2)cc1 | . | ? | 0% | ? | -4% | -9%
N/C(=N/OC(=O)c1ccccc1Cl)c1ncc([N+](=O)[O-])s1 | . | ? | 1% | 4.3µM* | ? | ?
CCOC(=O)c1nn(-c2ccc3ccccc3c2)cc1O | 13% | ? | 23% | 8.5µM* | ? | 15µM*
CCn1nnc(-c2ccccc2NC(=O)c2cc(OC)cc(OC)c2)n1 | -14% | ? | 9% | 0% | -5% | -33%
Cc1cc(NC(=O)n2ncc3c(C)cccc32)ccc1Br | . | . | . | -2% | . | .
CCOc1ccc2nc(N3CCCC(C(=O)Nc4ccc(Br)c(C)c4)C3)sc2c1 (stereo not given) | 24% | . | . | 6µM* | . | .
CCOC(=O)C(C)Sc1nnc(NC(=O)c2ccc3c(c2)OCO3)s1 (stereo not given) | 18% | -5% | -5% | 17µM* | 3% | 13%
CNc1nnc(-c2cc3cc(Cl)ccc3oc2=O)s1 | ? | ? | ? | ? | ? | 18µM*
COc1ccc(OC)c(/C=C/C(=O)N2CCCc3ccccc32)c1 | -43% | ? | -2% | -19% | -1% | 26%
Cc1c(N/C=C/C(=O)c2ccc(Cl)cc2)c(=O)n(-c2ccccc2)n1C | ? | 19% | 13% | ? | -2% | 9%

Assay outcomes (PubChem)
